G9a inh – qHTS Assay for Inhibitors of Histone Lysine Methyltransferase G9a | Histone-lysine N-methyltransferase EHMT2 (Homo sapiens), Q96KQ7 | G9a H3K9 monomethylation, AlphaScreen, 2 h | Potency, µM (highest dose often 102 µM), most hits filed as inhibitors | hit rate 8.8% among 350,000; further: nearly all actives have a fitted effect of over 75% in size
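AlphaScreen detection with an anti-monomethyl H3K9 antibody quantified product after a 2 h room-temperature reaction containing 500 nM biotinylated H3K9 peptide, 20 µM SAM and 20 nM enzyme, which had been preincubated 15 min with compound.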
HP1b binding inh – HTS for Inhibitors of HP1-beta Chromodomain Interactions with Methylated Histone Tails | Chromobox protein homolog 1 (Homo sapiens), P83916 | AlphaScreen HP1-beta / biotin-H3K9me3 peptide binding | Potency, µM (doses to about 114 µM), most hits filed as inhibitors | hit rate 0.56% among 390,000; further: nearly all actives have a fitted effect of over 70% in size
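HP1-beta protein (50 nM final) preincubated 30 min at room temperature with biotinylated H3(1-18)K9me3 peptide (50 nM) in PBS pH 7.4, 0.01% Tween-20, then compound added for 30 min. AlphaScreen streptavidin donor/nickel chelate acceptor beads (10 ug/mL final), 30 min dark, luminescence read.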
JMJD2A Tudor – qHTS Assay for Inhibitors of JMJD2A-Tudor Domain; Lysine-specific demethylase 4A (Homo sapiens), O75164; AlphaScreen JMJD2A-Tudor / H3K4me3 peptide binding; Potency, µM (highest dose often 114 µM), most hits filed as inhibitors; hit rate 4.4% among 390,000; AID 504339, 2011; further: nearly all actives have a fitted effect of over 50% in size
BAZ2B inh – qHTS Assay for Inhibitors of BAZ2B; AlphaScreen BAZ2B-H3K14Ac peptide displacement; Potency, µM (doses to about 114 µM), actives largely listed as inhibitors; hit rate 4.4% among 360,000; Bromodomain adjacent to zinc finger domain protein 2B (Homo sapiens), Q9UIF8; further: nearly all actives have a fitted effect of over 60% in size
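Complex of BAZ2B and biotin-H3K14Ac (50 nM apiece) forms over 30 min at RT, then faces library compounds up to 110 uM for another 30 min; AlphaScreen beads added, 20 min dark incubation, luminescence read.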
GLS inhibitor – qHTS for Inhibitors of Glutaminase (GLS) | Glutaminase kidney isoform, mitochondrial (Homo sapiens), O94925 | GLS enzymatic activity, qHTS titration | Potency, µM (highest dose often 45.5 µM), actives largely listed as inhibitors | hit rate 0.21% among 410,000 | AID 624170, 2012
Target sequence (O94925 whole entry, looked up, canonical isoform): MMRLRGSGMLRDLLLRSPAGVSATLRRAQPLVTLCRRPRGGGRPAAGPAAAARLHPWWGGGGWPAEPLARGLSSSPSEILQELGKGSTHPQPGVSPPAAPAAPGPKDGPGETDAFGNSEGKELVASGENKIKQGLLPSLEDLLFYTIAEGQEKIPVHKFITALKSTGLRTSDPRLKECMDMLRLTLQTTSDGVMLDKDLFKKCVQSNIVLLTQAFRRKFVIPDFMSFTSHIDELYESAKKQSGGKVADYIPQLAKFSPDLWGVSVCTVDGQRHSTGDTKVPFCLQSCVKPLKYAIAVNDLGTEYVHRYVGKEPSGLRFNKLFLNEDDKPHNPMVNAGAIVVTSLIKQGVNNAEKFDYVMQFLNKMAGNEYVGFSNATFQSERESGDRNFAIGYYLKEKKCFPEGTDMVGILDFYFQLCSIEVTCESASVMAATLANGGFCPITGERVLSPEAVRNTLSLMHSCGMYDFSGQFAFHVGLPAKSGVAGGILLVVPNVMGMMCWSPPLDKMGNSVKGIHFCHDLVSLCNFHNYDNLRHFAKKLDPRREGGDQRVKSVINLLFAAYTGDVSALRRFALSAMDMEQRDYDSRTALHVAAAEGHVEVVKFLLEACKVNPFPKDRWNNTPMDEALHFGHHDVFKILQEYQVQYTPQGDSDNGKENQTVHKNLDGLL
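hKGA; 45 mM KH2PO4 pH 8.2 + 0.02% Tween-20; cpd via pin tool; 1 mM Gln soln; GluOx/HRP/Amplex Red; RT 30 min; fluor. t0 & final.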
Each line names hits and unclear results; the compound was inactive in the other large screens. Most compounds without a hit are left out; they make up all but 10% or so of the library. The call rests on the fitted dose curve; in most records, active means well fitted curve in the direction sought with a large enough effect; inconclusive means small, poorly fitted or top-dose-only effect, or another doubt; inactive means no such curve, though single readings can be large; an effect the other way counts as inactive or inconclusive.

CN1C(=O)/C(=C2/C=Cc3ccccc3N2CCCS(=O)(=O)O)SC1=S	G9a inh inconclusive, HP1b binding inh inconclusive, JMJD2A Tudor inconclusive, BAZ2B inh 45µM
O=C(COC(=O)Cc1ccc(S(=O)(=O)N2CCCCC2)s1)Nc1ccc2c(c1)OCO2	G9a inh 22µM (no result: BAZ2B inh)
Cc1cc(/C=N/n2cnnc2)c(C)n1-c1ccc(Cl)cc1	G9a inh 14.1µM
O=C(O)c1ccc(S(=O)(=O)c2ccc3c(c2)C(=O)N(NC(=O)c2ccncc2)C3=O)cc1	G9a inh 50µM
CCOC(=O)c1ccc(NC(=O)CC2SC(=NC)N(C)C2=O)cc1 (stereo not given)	none
CC(=C/C(=O)O)/C=C/c1ccco1	G9a inh 39.8µM
Cc1cc(CNC(=O)CC2C(=O)NCCN2Cc2ccccc2C(F)(F)F)on1 (stereo not given)	G9a inh 50.1µM
O=C(O)c1cccc(S(=O)(=O)Nc2ccc(N3CCCCC3)cc2)c1	none (no result: G9a inh, BAZ2B inh)
CSc1nsc(/C=C/Nc2ccc(C)cc2)c1C#N	G9a inh 2.2µM, BAZ2B inh inconclusive
CCCCn1c(N)c(N(CCC(C)C)C(=O)C2CC(=O)N(Cc3ccc(C)cc3)C2)c(=O)[nH]c1=O (stereo not given)	G9a inh inconclusive
COC(=O)CSc1nc2ccc(N)cc2s1	G9a inh 18µM
Cc1cccc(Nc2nnc(-c3ccc(N4CCOCC4)c([N+](=O)[O-])c3)c3ccccc23)c1	G9a inh 10µM, JMJD2A Tudor inconclusive, BAZ2B inh inconclusive
Cc1cc(C)c2c(=O)n3c(nc2c1)C(CC(C)C)NC(=O)c1cccnc1-3 (stereo not given)	none (no result: G9a inh, HP1b binding inh, JMJD2A Tudor, BAZ2B inh)
CC(=O)NC(C)(c1ccccc1)c1nc(-c2cccc(C(F)(F)F)c2)cs1 (stereo not given)	none (no result: G9a inh, HP1b binding inh, JMJD2A Tudor, BAZ2B inh)
COc1cc(O)c(C(CC(=O)N2CCN(c3ccccc3)CC2)c2ccc(N(C)C)cc2)c(OC)c1 (stereo not given)	G9a inh inconclusive, HP1b binding inh inconclusive, JMJD2A Tudor 28µM, BAZ2B inh 25µM
COc1cc2c(cc1OC)C(Cc1ccc(O)cc1)N(C)CC2 (stereo not given)	G9a inh 50µM, GLS inhibitor inconclusive
O=C1c2ccccc2C(=O)c2c(NCCc3ccc(O)cc3)ccc(NCCc3ccc(O)cc3)c21	G9a inh 1.8µM (no result: HP1b binding inh, JMJD2A Tudor, BAZ2B inh, GLS inhibitor)
CCCCC(=O)N(C)c1c(CC)nc2c(OCc3cccc(Cl)c3)cccn12	none (no result: G9a inh, HP1b binding inh, JMJD2A Tudor, BAZ2B inh)
Cc1ccc(C2(c3ccc(C)cc3)CC2C(=O)Nc2ccc([N+](=O)[O-])cc2O)cc1 (stereo not given)	G9a inh 25µM, JMJD2A Tudor inconclusive, BAZ2B inh inconclusive
Cc1ccc(S(=O)(=O)C2CCN(c3nc(-c4cccs4)nc4ccccc34)CC2)cc1	none (no result: G9a inh, BAZ2B inh, GLS inhibitor)
CCNC(=O)C1(C)CCN(C(=O)c2ccc(-c3ccccc3)cc2)C1 (stereo not given)	none (no result: G9a inh, HP1b binding inh, JMJD2A Tudor, BAZ2B inh)
Cc1nnsc1C(=O)NNC(=O)c1ccc(C(F)(F)F)cc1	none (no result: G9a inh)
COC(=O)c1nnn(-c2nc(N3CCOCC3)nc(N3CCOCC3)n2)c1C	none
Cc1cccc(N2CCN(C3(c4ccccc4)C(=O)c4ccccc4C3=O)CC2C)c1 (stereo not given)	G9a inh 8.9µM, HP1b binding inh inconclusive, JMJD2A Tudor inconclusive, BAZ2B inh 8.9µM
CCOC(=O)C1=CCN(S(=O)(=O)c2ccccc2Cl)C1c1cccc(Br)c1 (stereo not given)	none (no result: G9a inh, HP1b binding inh, JMJD2A Tudor, BAZ2B inh)
CCn1c(SCC(=O)Nc2oc(C)c3c(C)n[nH]c(=O)c23)nnc1-c1ccco1	none (no result: G9a inh, HP1b binding inh, JMJD2A Tudor, BAZ2B inh)
CC(NC(=O)c1cccc(NC(=O)c2nsc3ccccc23)c1)c1ccccc1 (stereo not given)	none
Cc1c(Cl)cccc1NC(=O)CNc1cccc(C(F)(F)F)c1	G9a inh 70.8µM
O=[N+]([O-])c1cccc(-c2nc(NCc3ccccc3)c3ccccc3n2)c1	G9a inh inconclusive, BAZ2B inh inconclusive
CC(=O)N/C(=C\c1ccccc1)C(=O)OCC(=O)NC1CCS(=O)(=O)C1 (stereo not given)	none
COc1cc(CNC[C@H]2O[C@@H](n3ccc(N)nc3=O)[C@H](O)[C@@H]2O)ccc1OCc1ccc(C)cc1	none (no result: G9a inh, HP1b binding inh, JMJD2A Tudor, BAZ2B inh)
S=c1[nH]c(-c2ccccc2)cn1/N=C/c1cccs1	JMJD2A Tudor 3.2µM (no result: G9a inh)
CN(C(=O)COC(=O)c1ccc2c(c1)NC(=O)CS2)C1CCS(=O)(=O)C1 (stereo not given)	G9a inh 50µM
O=C(c1ccco1)N1CCN(C(=O)c2cnn3c2NC(c2cccs2)CC3C(F)(F)F)CC1 (stereo not given)	none
CCN(Cc1ccccc1)C(=O)CSc1ccccc1C(=O)O	none (no result: BAZ2B inh)
Cc1cccc(C)c1NC(=O)c1oc2c(c1C)-c1nn(Cc3ccccc3)cc1CC2	none
